Among the data in ChEMBL document CHEMBL4513216, “Probing the Open Global Health Chemical Diversity Library for Multistage-Active Starting Points for Next-Generation Antimalarials” (ACS Infect Dis, 2020) are INHIBITION values, retold here.

Screen size: about 69,000 compounds; about 8,600 (12%) showed an effect of 50% or more. Many of the other results were omitted from the sample, so strong results are more common in it than they were.

The experiment relates to Plasmodium berghei. In words: Screen against P. berghei liver stage (PbLuc), transformed with Luciferase, at 10uM. The class given is functional, HepG2. Conditions: tested at 10 uM.
`CC1c2ncc(CNC(=O)C3CC3)n2CCN1Cc1nccs1` (configuration not stated): the INHIBITION came to -4.32%.

Consider `Cc1cc(CN2CC[C@H]3OCC[C@@]3(C(=O)NCc3ccco3)C2)no1`, for which the INHIBITION came out at -0.813%.

On to `CCCOCC(=O)N1CCCN(Cc2csc(CC)n2)CC1`, for which the INHIBITION is given as 1.75%.

Turning to `O=c1c(NCc2ccco2)c(NCC(O)CN2CCOCC2)c1=O` (configuration not stated), the INHIBITION stood at 48.9%.

With `CO[C@H]1CN(Cc2ccccc2F)[C@@H]2CCCO[C@H]12`, the INHIBITION was found to be 68.8%.

Regarding `CC(C)c1nc(CN(C)C(=O)c2cn3ccsc3n2)cs1`, the INHIBITION was found to be 50.5%.

Regarding `O=C(N[C@@H]1CN(Cc2ccoc2)[C@@H]2CCCO[C@@H]21)C1CC1`, the INHIBITION is 11.2%.

With `O=C(c1cccc(F)c1)N1CCC2(CC1)CC(N1CCOCC1)C2`, the INHIBITION is reported as 1.34%.

As for `COc1ccccc1CCN1CCCC(CN(C)Cc2c[nH]c(C)n2)C1` (configuration not stated), the INHIBITION was determined as 85.7%.

In the case of `Cc1csc(NC(=O)NCCCN2CCC(C(N)=O)CC2)n1`, the INHIBITION is -21.1%.

`Cc1cc2nc(C3CCCCC3)c(-c3ccnc(NCCO)n3)cn2n1`: the INHIBITION is reported as 20.4%.

`O=C(c1cc[nH]n1)N1CCCC1c1ccccn1` (configuration not stated): the INHIBITION stood at 13.5%.

Take `Cc1ncc2c(n1)CCCC2NC(=O)c1ccccc1C(=O)O` (configuration not stated): the INHIBITION came to 11.6%.

Turning to `CCN(CC)CC(=O)N(C)C(c1cccc(F)c1)c1ccccn1` (configuration not stated), the INHIBITION was -4.16%.

Turning to `Cc1c(C)n(CC(O)CN2CCOCC2)c2c(Cl)cccc12` (configuration not stated), the INHIBITION is recorded as 56.5%.

In the case of `CC(=O)Nc1cccc(OCCNC(=O)N(C)Cc2ccco2)c1`, the INHIBITION is recorded as -52.9%.

As to `CCN1CCN(c2nsc(-c3cccnc3)c2C#N)CC1`, the INHIBITION is listed as 36.6%.

In the case of `COCCN1CCc2ccc(=O)n(Cc3csc(C)n3)c2CC1`, the INHIBITION amounted to -15.3%.

As to `CCOCCOC(C)C(=O)NCc1cn2cc(Cl)ccc2n1` (configuration not stated), the INHIBITION came out at 53.4%.

Regarding `Cn1nc(Cn2cccc2)c2c1CN(Cc1ccoc1)C2`, the INHIBITION was 24.6%.

With `CCNc1nc(-c2cccnc2)c(-c2ccnc(N3CCCC3)n2)s1`, the INHIBITION is on record as 48.6%.

Consider `CCCOC(=O)N1CCCn2nc(C(=O)Nc3ccccc3)cc2C1`, for which the INHIBITION was found to be -34.4%.

As to `N#Cc1ncn(CCS(=O)(=O)c2ccc(Br)cc2)n1`, the INHIBITION is 41.4%.

On to `C=C(C)CN1CCC(NC(=O)NCCc2cccc(C(N)=O)c2)CC1`, for which the INHIBITION amounted to 57.3%.

In the case of `CCS(=O)(=O)N1CCc2c(COCCN(C)C)cncc2C1`, the INHIBITION worked out at 24%.

For `N#Cc1cccc(C(=O)N2CCCC(O)(CO)CC2)c1` (configuration not stated), the INHIBITION was found to be 66.9%.

In the case of `C[C@@H]1CN(Cc2cc(C3CCCCC3)no2)CC[C@]1(C)O`, the INHIBITION was 61.1%.

For the compound `CC(NCC(=O)N1CCc2sccc2C1)c1ccccc1F` (configuration not stated), the INHIBITION was 14.9%.

Take `CN(CCOc1cccc(CN)c1)C1CCOCC1`: the INHIBITION is 0%.

Take `Cc1cc(C)c(N(CC(O)CNCc2ccccc2)S(C)(=O)=O)c(C)c1` (configuration not stated): the INHIBITION was 35.1%.

As for `Cc1nc(CN2CCCN(C(=O)COCC3CC3)CC2)cs1`, the INHIBITION was 43.2%.

`Cc1nc(N2CCN(C)CC2)ncc1C(=O)N1CCN(C)CC1`: the INHIBITION is 23%.

As for `CN(CCc1ccccc1)Cc1c(C2CCNCC2)[nH]c2ncccc12`, the INHIBITION is given as 58.95%.

`O=C(c1ccc[nH]1)N1CCCn2c(nnc2Cn2cccn2)C1`: the INHIBITION was -17.2%.

For `Cc1cc2ncn(C(=O)N3CCCC3)c2cc1C`, the INHIBITION is given as 22%.

On to `COCc1cncc2c1CCN(C(=O)c1cscn1)C2`, for which the INHIBITION is given as 21.3%.

Consider `CCOCCC(=O)N1CCCC(c2ncc[nH]2)C1` (configuration not stated), for which the INHIBITION is recorded as 48.1%.

`c1cnn(Cc2cn3c(n2)CN(Cc2nccs2)CC3)c1`: the INHIBITION is 16.6%.

Consider `CCn1ccnc1CNCC(c1ccc(C)s1)N1CCOCC1` (configuration not stated), for which the INHIBITION is 60.3%.

Regarding `CC(=O)N1CCN(C(=O)Nc2ccc(Cl)cc2)[C@H]2CS(=O)(=O)C[C@H]21`, the INHIBITION is 12.6%.

On to `COCCNC(=O)[C@@]12CCO[C@@H]1CCN(Cc1scnc1C)C2`, for which the INHIBITION turned out to be 8.67%.

For `Cc1ccc(C(=O)NS(=O)(=O)Cc2ccc(F)cc2)cc1S(C)(=O)=O`, the INHIBITION is 41.6%.

Consider `COCCn1cc2c(n1)C(CNS(C)(=O)=O)OCC2` (configuration not stated), for which the INHIBITION is -31%.

Take `O=C1[C@@H]2CCN(Cc3ccoc3)C[C@@H]2OCCN1c1cccnc1`: the INHIBITION turned out to be 54.4%.

As to `Cc1nn(CCO)c(C)c1CNC1CCOc2ccccc21` (configuration not stated), the INHIBITION was 13%.

In the case of `COC[C@@H]1CCC[C@]12CN(Cc1ccco1)CCO2`, the INHIBITION is reported as 8.67%.

Turning to `COc1ccccc1CC(=O)N1CCC(NCc2ccncc2)CC1`, the INHIBITION is 22.275%.

Consider `CCc1ccc(CN2CCN(c3ccc(Cl)nn3)CC2)nc1`, for which the INHIBITION was -7.94%.

Regarding `CC(=O)Nc1ncc(S(=O)(=O)Nc2ccc3c(c2)OCCO3)s1`, the INHIBITION is reported as 81.4%.

For the compound `CC(=O)N1CCC2(CC1)C(=O)N(CC1CC1)c1ccccc12`, the INHIBITION is 1.56%.

With `COc1cc(NC2CCS(=O)(=O)C2)ncn1` (configuration not stated), the INHIBITION was 33.7%.

In the case of `Cc1ccc2c(c1)cc(CN1CC[C@](C)(O)[C@H](C)C1)n2C`, the INHIBITION came out at 42.1%.
